Inconclusive results are not listed. Active and inactive are the calls of the source. Rule as the data show it, unless noted: active = inhibition above about 80%; inactive = the rest.
Legend:
[1] = growth inhibition of DIPG glioma cells, dose response, cell-based, SU-DIPG-XIII, MIPE4.0, CellTiter-Glo, qHTS (AID 1347061; cut-off not given, nearly all actives have AC50 up to about 37 µM;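 also: cells exposed to compound for 48 hours before readout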); conditions: SU-DIPG-XIII viability, CellTiter-Glo ATP luminescence
[2] = growth inhibition of DIPG glioma cells, dose response, cell-based, JHH-DIPG-1, MIPE4.0, CellTiter-Glo, qHTS (AID 1347062; cut-off not given, nearly all actives have AC50 up to about 27 µM;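 as to AC50: cells exposed to compound for two days before readout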); conditions: JHH-DIPG-1 viability, CellTiter-Glo ATP luminescence
[3] = SU-DIPG-VI glioma cell viability, MIPE4.0 library, CellTiter-Glo luminescence, qHTS (AID 1347066; cut-off not given, nearly all actives have AC50 up to about 30 µM;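 also: cells exposed to compound for 48 hours before readout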); conditions: CellTiter-Glo ATP luminescence
[4] = JHH-DIPG-1 glioma cell viability, MIPE5.0 library, CellTiter-Glo luminescence, qHTS (AID 1347067; cut-off not given, nearly all actives have AC50 up to about 26 µM;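 also: cells exposed to compound for 48 hours before readout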); conditions: JHH-DIPG-1 glioma viability, CellTiter-Glo ATP luminescence
[5] = SU-DIPG-XXV glioma cell viability, MIPE5.0 library, qHTS (AID 1347068; cut-off not given, nearly all actives have IC50 up to about 30 µM)
[6] = sensitizers of A549 cells to miR-34 induction, primary screen, imaging, A549 dox-inducible miR-34, nuclei and caspase counts (AID 1347080;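 active = compounds whose cell count with miR-34 switched on is under 0.7 times the count with it off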); conditions: A549 miR-34 inducible, Hoechst nuclei count, 48 h
[7] = survival rescue of mitochondrial mutant cells in low glucose, primary screen, MELAS cybrids, Rieske KO mouse fibroblasts, CellTiter-Glo (AID 1508586;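 active = mean z-score across replicates of 1.96 or higher in either the MELAS or the Rieske mutant cell line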;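 also: z relative to plate mean and SD of compound and empty wells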)
[8] = viability loss in pontine glioma line – cell-based, SU-DIPG-XXV, MIPE5.0, CellTiter-Glo, qHTS, dose response (AID 1347065; cut-off not given, nearly all actives have AC50 up to about 26 µM;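 also: cells exposed to compound for 48 hours before ATP readout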); conditions: CellTiter-Glo ATP luminescence
[9] = modifiers of HSF1 nuclear foci, imaging, Selleck Cancer Library (AID 1347162; in the data active = plate-normalised HSF1 focus index below about 0.46); conditions: human cells, at 10 µM; SSMD: measured here: HSF1 foci SSMD mean; cell count: measured here: cell number; plate-normalised HSF1 focus index: stronger effect = lower value
[10] = LFS_MB_P medulloblastoma growth inhibition, cell-based, chromothripsis tumors, cisplatin or BGB combos (AID 1671449); conditions: LFS_MB_P medulloblastoma cells;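 also: cells exposed for 96 hours; 0% = vehicle DMSO and 100% = killing by high DMSO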
[11] = HDN33 neuroblastoma growth inhibition, cell-based, chromothripsis tumors, cisplatin or BGB combos (AID 1671450); conditions: HDN33 neuroblastoma cells, stronger effect = higher value;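 also: cells exposed to compound for four days; 0% = vehicle DMSO and 100% = cell killing by high DMSO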
[12] = ICB984 medulloblastoma cell growth inhibition, synergistic combos for chromothripsis tumors, cisplatin or BGB combos (AID 1671451; call rule not given here;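 also: cells exposed for 96 hours before readout; 0% = vehicle DMSO and 100% = killing by high DMSO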); conditions: ICB984 medulloblastoma cells, drug combinations, stronger effect = higher value
[13] = LFS_MB_1R medulloblastoma cell growth inhibition, synergistic combos for chromothripsis tumors, cisplatin or BGB combos (AID 1671452); conditions: LFS_MB_1R medulloblastoma cells, stronger effect = higher value;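 also: cells exposed for 96 hours before readout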
[14] = HTB85 osteosarcoma cell growth inhibition, synergistic combos for chromothripsis tumors, BGB or cisplatin IC20 combos (AID 1671453); conditions: HTB85 osteosarcoma cells, drug combinations, stronger effect = higher value;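 also: cells exposed for 96 hours before readout; 0% = vehicle DMSO and 100% = high DMSO killing control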
[15] = MDA-MB-436 breast carcinoma cell growth inhibition, synergistic combos for chromothripsis tumors, BGB or cisplatin combos (AID 1671458; call rule not given here;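 also: cells exposed for 96 hours; 0% = vehicle DMSO and 100% = killing by high DMSO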); conditions: MDA-MB-436 breast carcinoma growth inhibition, drug combinations, stronger effect = higher value
[16] = growth inhibition of BT084 medulloblastoma cells, cell-based, ICGC_MB145, cisplatin and BGB IC40 combos (AID 1671461); conditions: drug combinations, stronger effect = higher value;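 also: cells exposed to drugs for 96 hours; 0% = vehicle DMSO and 100% = high DMSO full killing control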
[17] = growth inhibition of RCMB18 medulloblastoma cells, cell-based, cisplatin and BGB IC40 combos (AID 1671462); conditions: stronger effect = higher value;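 also: cells exposed to compound for four days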
[18] = growth inhibition of CRL1545 osteosarcoma cells, cell-based, cisplatin and BGB IC20 combos (AID 1671464); conditions: stronger effect = higher value;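 also: cells exposed to compound for 96 hours before readout; 0% = vehicle DMSO and 100% = high DMSO killing control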
[19] = measured here: combination with BGB IC40, at 0.05 µM
[20] = measured here: with BGB IC20 combination, at 0.5 µM
[21] = measured here: with cisplatin IC20 combination, at 0.5 µM
[22] = measured here: combination with cisplatin, at 0.5 µM

For `Cc1cc(C(C)Nc2ccccc2)c2nc(N3CCOCC3)cc(=O)n2c1` (configuration not stated), the outcome [1] was “inactive”, the outcome [2] was “inactive” and the outcome [3] was “inactive”. For the same molecule, the outcome [4] was “inactive”, the outcome [5] was “inactive” and the fold change ([6]; stronger effect = lower value, cell number ratio, induced over uninduced) was 0.85 (inactive). The fold change ([6]; measured here: relative caspase fold change +Dox/-Dox) was 1.05, the cell count ([6]; measured here: total cells with miR-34 induction, stronger effect = lower value) was 5530 and the cell count ([6]; measured here: total cells without miR-34 induction) was 6510. For the same molecule, the z-score ([7]; MELAS cybrid survival, CellTiter-Glo 48 h, stronger effect = higher value) was -0.0991 (inactive) and the z-score ([7]; Rieske KO mouse fibroblast survival, CellTiter-Glo 72 h) was 1.51.
For `CCCCCN(CCC12CC3CC(CC(C3)C1)C2)C(=O)NCCCc1ccncc1`, the outcome [1] was “inactive”, the outcome [2] was “inactive” and the AC50 [8] was 20.9 µM (active). The AC50 [3] was 20.9 µM (active) and the outcome [5] was “inactive”.
In the case of `COc1cc(Oc2ccnc3cc(OC)c(OC)cc23)ccc1NC(=O)NC(C)c1nccs1` (configuration not stated), the outcome [1] is reported as “inactive”, the outcome [2] is reported as “inactive” and the outcome [3] is reported as “inactive”. For the same molecule, the outcome [4] was “inactive”, the outcome [5] was “inactive” and the SSMD [9] was 1.89. For the same molecule, the cell count [9] was 6450 and the plate-normalised HSF1 focus index [9] was 1.1 (inactive).
For `COc1cc2ncnc(-n3nc(-c4ccccn4)nc3N)c2cc1OC`, the AC50 [1] was 23.5 µM (active), the AC50 [2] was 18.7 µM (active) and the AC50 [8] was 10.5 µM (active). For the same molecule, the outcome [3] was “inactive”, the outcome [5] was “inactive” and the SSMD [9] was 1.68. For the same molecule, the cell count [9] was 7810, the plate-normalised HSF1 focus index [9] was 1.06 (inactive) and the inhibition ([10]; at 0.5 µM, stronger effect = higher value) was -19.6% (inactive). For the same molecule, the inhibition ([10]; measured here: combination with BGB IC20, at 0.005 µM) was -6.46%, the inhibition ([10]; measured here: combination with BGB IC40, at 0.005 µM) was -12% and the inhibition [10, 19] was -14.8%. It also gave an inhibition ([10]; measured here: combination with cisplatin, at 0.5 µM, stronger effect = higher value) of -28.9%, an inhibition ([10]; measured here: combination with cisplatin, at 5 µM, stronger effect = higher value) of 3.9% and an inhibition ([11]; BGB combo, at 5 µM) of -0.513%. The inhibition ([11]; at 0.5 µM) was -39.2% (inactive), the inhibition ([11]; cisplatin combo, at 5 µM) was 11.6% and the inhibition [11, 20] was -47.1%. For the same molecule, the inhibition [11, 21] was -45.4%, the inhibition ([11]; single agent, at 5 µM) was 27.9% and the inhibition ([12]; BGB IC20 combo, at 0.005 µM) was 8.82%. For the same molecule, the inhibition ([12]; BGB IC40 combo, at 0.005 µM) was -28.2%, the inhibition ([12]; BGB IC40 combo, at 0.05 µM) was -13.5% and the inhibition ([12]; at 0.5 µM) was -27.7% (inactive). It also gave an inhibition ([12]; cisplatin combo, at 0.05 µM) of -18%, an inhibition ([12]; cisplatin combo, at 0.5 µM) of -47.4% and an inhibition ([12]; cisplatin combo, at 5 µM) of -33.3%. The inhibition ([12]; measured here: 5 uM single agent, at 5 µM) was -7.48%, the inhibition ([13]; at 0.5 µM) was -45.7% (inactive) and the inhibition [13, 19] was -46.2%. For the same molecule, the inhibition [13, 22] was -87.1%, the inhibition ([13]; measured here: combination with cisplatin, at 5 µM) was -37.2% and the inhibition ([14]; at 0.5 µM) was -23% (inactive). For the same molecule, the inhibition ([14]; measured here: with BGB IC20, at 0.5 µM) was -35.6%, the inhibition ([14]; measured here: with BGB IC20, at 5 µM) was 15.3% and the inhibition ([14]; measured here: with cisplatin IC20, at 0.5 µM) was -19.3%. For the same molecule, the inhibition ([14]; measured here: with cisplatin IC20, at 5 µM) was 25.5%, the inhibition ([14]; single agent, at 5 µM) was 39.7% and the inhibition ([15]; at 0.5 µM) was -17.5% (inactive). The inhibition ([15]; measured here: BGB combination, at 0.5 µM) was -21.1%, the inhibition ([15]; measured here: BGB combination, at 5 µM) was -18.6% and the inhibition ([15]; measured here: cisplatin combination, at 0.5 µM) was -13.3%. The inhibition ([15]; measured here: cisplatin combination, at 5 µM) was -24.4%, the inhibition ([16]; at 0.5 µM) was 0.0685% (inactive) and the inhibition ([16]; cisplatin combination, at 0.5 µM) was 7.09%. For the same molecule, the inhibition ([16]; cisplatin combination, at 5 µM) was 63.7%, the inhibition ([16]; measured here: BGB IC40 combination 0.05 uM, at 0.05 µM) was 69% and the inhibition ([16]; single agent, at 5 µM) was 13.7%. The inhibition ([17]; at 0.5 µM) was -14.5% (inactive), the inhibition ([17]; cisplatin combo, at 5 µM) was 36.5% and the inhibition ([17]; measured here: BGB IC40 combination, at 0.05 µM) was -31.7%. For the same molecule, the inhibition [17, 22] was -5.13%, the inhibition ([17]; single agent, at 5 µM) was -24.7% and the inhibition ([18]; at 0.5 µM) was -59.7% (inactive). For the same molecule, the inhibition [18, 20] was -65.7%, the inhibition [18, 21] was -56.7% and the inhibition ([18]; single agent, at 0.05 µM) was -35.9%. It also gave an inhibition ([18]; single agent, at 5 µM) of -52.5%.
